Bioassay records (PubChem BioAssay)
Shown are actives, neighbours in structure and some others; about 12% of the full set was active somewhere.
JMJD2A Tudor – JMJD2A Tudor domain (human) inhibition | AlphaScreen JMJD2A-Tudor / H3K4me3 peptide binding | Potency, µM (titrated, usually from 114 µM), inactives show at the highest dose activity change, negative = inhibition, most hits filed as inhibitors | 390,000 compounds, 4.4% hits | AID 504339; note: % is set by controls: 0 for no effect and ±100 for the full control effect; nearly all actives have a fitted effect of over 50% in size
BAZ2B inh – blocks human BAZ2B; Potency, µM (top dose mostly 114 µM), for inactives: at the highest dose activity change, negative = inhibition, usual class: inhibitors; Q9UIF8; 360,000 compounds, 4.4% hits; AlphaScreen BAZ2B-H3K14Ac peptide displacement; note: % is set by controls: 0 for no effect and ±100 for the full control effect; nearly all actives have a fitted effect of over 60% in size
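BAZ2B (50 nM) with biotin-H3(5-23)K14Ac peptide (50 nM) in PBS pH 7.4, 0.01% Tween-20, preformed 30 min, then compound 30 min at room temperature; top concentration 110uM. AlphaScreen streptavidin donor/nickel chelate acceptor beads (10 ug/mL final), 20 min dark, signal read.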
PLK1 PBD inh – PLK1 (human) polo-box domain binding inhibition; Plk1 PBD binding of FITC phosphopeptide, fluorescence polarization; AID 720504; Potency, µM, for inactives: max response, negative = inhibition, hits mostly inhibitors; 360,000 compounds, 2.8% hits; P53350; note: series mostly up to about 57 µM; % is set by controls: 0 for no effect and ±100 for the full control effect; nearly all actives have a fitted effect of over 65% in size
HP1b binding inh – inhibitors of HP1-beta chromodomain binding to methylated histone tails | P83916 | AlphaScreen HP1-beta / biotin-H3K9me3 peptide binding | Potency, µM (highest dose often 114 µM), for inactives: at the top dose activity change, negative = inhibition, actives largely listed as inhibitors | 390,000 compounds, 0.56% hits | AID 540317; note: nearly all actives have a fitted effect of over 70% in size
Target sequence (P83916 whole entry, looked up): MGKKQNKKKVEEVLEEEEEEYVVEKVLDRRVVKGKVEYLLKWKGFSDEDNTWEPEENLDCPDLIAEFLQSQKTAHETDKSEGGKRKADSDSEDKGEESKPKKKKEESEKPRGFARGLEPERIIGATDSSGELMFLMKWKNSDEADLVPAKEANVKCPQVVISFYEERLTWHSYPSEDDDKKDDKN
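HP1-beta protein (50 nM final) preincubated 30 min at room temperature with biotinylated H3(1-18)K9me3 peptide (50 nM) in PBS pH 7.4, 0.01% Tween-20, then compound added for 30 min. AlphaScreen streptavidin donor/nickel chelate acceptor beads (10 ug/mL final), 30 min dark, luminescence read.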
G9a inh – blocks human histone lysine methyltransferase G9a. G9a H3K9 monomethylation, AlphaScreen, 2 h. Potency, µM (top dose mostly 102 µM), inactives show top-dose activity, negative = inhibition, hits mostly inhibitors. 350,000 compounds, 8.8% hits; note: % is set by controls: 0 for no effect and ±100 for the full control effect; nearly all actives have a fitted effect of over 75% in size
Target sequence (Q96KQ7 913-1193 limits assumed): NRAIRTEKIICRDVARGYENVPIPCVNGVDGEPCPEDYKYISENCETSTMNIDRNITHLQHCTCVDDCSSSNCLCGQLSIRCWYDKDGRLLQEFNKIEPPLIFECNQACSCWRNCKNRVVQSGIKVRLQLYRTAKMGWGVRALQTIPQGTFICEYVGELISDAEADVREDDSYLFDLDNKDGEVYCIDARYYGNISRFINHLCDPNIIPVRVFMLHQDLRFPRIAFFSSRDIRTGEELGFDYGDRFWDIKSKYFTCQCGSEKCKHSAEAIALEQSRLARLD
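G9a (20 nM) preincubated 15 min RT with compounds, then 500 nM biotinylated H3K9 peptide and 20 uM SAM added; 2 h RT reaction. Monomethyl-H3K9 product detected by AlphaScreen with anti-H3K9me1 antibody, streptavidin donor and anti-rabbit IgG acceptor beads.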
Sfp inh – inhibitors of Bacillus subtilis Sfp phosphopantetheinyl transferase | AID 1490 | Potency, µM, for inactives: largest response in the series, negative = inhibition, most hits filed as inhibitors | Q9F4F7 | 310,000 compounds, 3.5% hits | Biochemical Sfp PPTase activity, qHTS;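 note: the enzyme is Sfp with the accession as filed and its product quenches rhodamine fluorescence; 0% = enzyme reaction without inhibitor and -100% = no enzyme wells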
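After 15 min at room temperature with compound, 15 nM Sfp received 5 uM rhodamine-CoA plus 12.5 uM BHQ-2-ybbR (50 mM Hepes pH 7.6, 10 mM MgCl2). Rate came from the fluorescence difference over 30 min, ex 525/em 598 nm.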
* marks the source's active call; other numbers are inactive results; ? = inconclusive; . = not tested or not shown; [ ] = remark or other dose. Calls come from the whole dose curve; as a rule, active = well fitted curve in the direction sought with a large enough effect; inconclusive = small, poorly fitted or top-dose-only effect, or another doubt; inactive = no such curve, though single readings can be large; an effect the other way counts as inactive or inconclusive. Potency is the fitted concentration of half-maximal effect.

SMILES | JMJD2A Tudor | BAZ2B inh | PLK1 PBD inh | HP1b binding inh | G9a inh | Sfp inh
COc1cccc(C2C(C(C)=O)=C(O)C(=O)N2Cc2ccco2)c1 (stereo not given) | ? | ? | 24µM* | ? | -3%[12.7 µM] | -18%
CCC(Cc1ccccc1)NC(=O)CN(C)S(=O)(=O)c1ccc2c(c1)c(=O)n(C)c(=O)n2C (stereo not given) | -8% | 9% | -10% | 35% | 45µM* | 14%
Cc1ccc(S(=O)(=O)N2CCC(c3nnc(-c4cccc(C)c4)o3)CC2)cc1 | -17% | -16% | . | 1% | 3.5µM* | .
C=C(C)[C@@H]1CC=C(CO)CC1 | -19% | . | ? | 19% | . | .
O=S(=O)(Nc1ccc(Br)cc1)c1cccc(NC(=S)NCCN2CCOCC2)c1 | -14% | -15% | ? | -14% | 32µM* | ?
COc1ccc(-c2sc(Nc3ccc(F)c(F)c3F)nc2CCC(=O)NN)cc1 | 56µM* | -35% | -1% | -23% | -48% | 10%
S=C(NCc1ccccc1)NCc1cccc(CNC(=S)NCc2ccccc2)c1 | ? | -36% | 27µM* | -38% | 13%[59 µM] | 36%
CC(C)CN(CC(C)C)S(=O)(=O)c1ccc(C(=O)Nc2sc3c(c2C(N)=O)CC(C)(C)NC3(C)C)cc1 | -24% | 5% | . | -4% | 4%[59 µM] | .
COC(=O)c1ccc(NC(=O)CN2C(=O)c3cccc4cccc2c34)cc1 | 6% | 1% | . | 37% | 6%[59 µM] | .
CCCCC1NC(C(=O)O)CS1 (stereo not given) | 32µM* | 50µM* | -4% | ? | 5µM* | ?
CCC(C)(C)C1CCC(=NNS(=O)(=O)c2ccc(C)c([N+](=O)[O-])c2)CC1 (stereo not given) | 2%[57.1 µM] | -29% | -21% | 39% | 13µM* | 3%
CN1CCN(C(=O)C2CCCN(S(=O)(=O)c3ccc(Cl)cc3)C2)CC1 (stereo not given) | 0.71µM* | 50µM* | -8% | ? | 10µM* | -25%
Cc1sc2nc(CSC(C)C(=O)NC3(C#N)CCCCC3)[nH]c(=O)c2c1C (stereo not given) | -3% | -11% | ? | 22% | 45µM* | .
COC(=O)C1=C(C(=O)OC)C(c2cc(Br)ccc2O)c2sc(=O)[nH]c2S1 (stereo not given) | -27% | ? | 3µM* | -4%[57 µM] | 3.2µM* | 20µM*
O=C(Nc1ccc([N+](=O)[O-])cc1O)Nc1ccccc1Br | . | . | . | . | . | -13%
CCCCn1c(N)c(N(CC(C)C)C(=O)C2CCN(S(=O)(=O)c3ccc(OCC)cc3)CC2)c(=O)[nH]c1=O | -12% | -6% | -10% | 18% | -32% | .
O=C(/C=C/c1ccccc1Cl)Nc1ccccc1 | 2% | 3% | 1% | 52% | . | -26%
CCOC(=O)C1CCCN(C(=O)c2cc(OC)ccc2Br)CC1 (stereo not given) | . | . | -4% | . | . | .
O=S(=O)(NC1CCC(NS(=O)(=O)c2c(F)cccc2F)CC1)c1ccc2c(c1)OCCO2 (stereo not given) | -28% | 1% | . | 17% | -13%[2.33 µM] | .
CC(Sc1nnc(NC2CC2)s1)C(=O)Nc1ccc(N2CCOCC2)cc1 (stereo not given) | -1% | -19% | -1% | 16% | 45µM* | .
CC(C)C[C@H](NC(=O)C1CC(=O)N(c2ccc3c(c2)OCO3)C1)C(=O)NC1CCCC1 (stereo not given in full) | -8% | -24% | -13% | 29% | ? | 12%
NC(=S)n1[nH]c(-c2ccc([N+](=O)[O-])cc2)c(N=Nc2ccccc2[N+](=O)[O-])c1=O | ? | 40µM* | -28% | -6% | 1% | 7%
CC(C)CSc1nc2c(c(=O)[nH]c(=O)n2C)n1CC(O)COc1cccc2ccccc12 (stereo not given) | ? | -9% | 11µM* | ? | 4µM* | 28µM*
CC(OC(=O)C1=Cc2ccccc2OC1)C(=O)NC1CCCC1 (stereo not given) | 4% | -4% | -6% | 1% | 17%[59 µM] | 18%
CCn1c(CNC(=O)c2ccc(OC)c(OC)c2)nnc1SCC(=O)c1ccc(OC)cc1 | -4%[11.4 µM] | -4% | ? | -13% | 11µM* | -14%
SMILES | JMJD2A Tudor | BAZ2B inh | PLK1 PBD inh | HP1b binding inh | G9a inh | Sfp inh
CCOC(=O)c1[nH]c2c(c1Cc1ccccc1)C(=O)CC(c1ccc(OC)cc1)C2 (stereo not given) | -26% | -22% | . | 16% | -2%[59 µM] | .
COc1ccc(C2c3c(-c4ccccc4O)n[nH]c3C(=O)N2Cc2ccco2)cc1OC (stereo not given) | ? | 56µM* | -21% | -24% | -35% | -9%
C=CCSC1=Nc2cc(OC)c(OC)cc2C2=NC(=O)CN12 | -16% | -19% | -16% | 28% | 50µM* | -10%
COC(=O)c1ccc(CSc2nc3ccccc3c(=O)n2CC(C)C)o1 | 22% | 1% | 2% | 75% | 47% | -19%
CC(C)(C)NC[C@H](O)c1ccc(O)c(CO)c1 | . | . | . | . | 21%[21.5 µM] | 18%
COc1ccc(-c2cn3c(C)c(C(=O)N4CCc5ccccc5C4)sc3n2)cc1 | ? | ? | -9% | -6% | 35µM* | -9%
Cc1ccc(-c2nn(-c3cc(N4CCNCC4)ccc3[N+](=O)[O-])c(=O)c3ccccc23)cc1 | ? | -37% | -6% | ? | 32µM* | -26%
O=c1ccc2ccc(Oc3ccc(Cl)cc3[N+](=O)[O-])cc2o1 | ? | ? | -1% | -21% | 32µM* | 1%
O=C1CC(N2CCN(c3ccccc3)CC2)C(=O)N1c1ccc2c(c1)OCCO2 (stereo not given) | -3% | -1% | 0% | 37% | -40%[59 µM] | 8%
N#C/C(=C\c1ccncc1)c1nc2ccccc2c(=O)[nH]1 | -8% | ? | -3% | 37% | 25µM* | -18%
O=C1OCc2ccc([N+](=O)[O-])cc21 | 2% | . | -1% | 37% | . | .
NC(N)=Nc1ccc(C=C2C=Cc3ccccc32)cc1 | ? | . | -1% | -25% | . | .
O=C(OCn1nnc2ccccc2c1=O)c1ccc(F)c(S(=O)(=O)N2CCOCC2)c1 | . | . | -14% | . | . | .
Cc1cc(C)c(S(=O)(=O)Nc2ccc(N(C)C)cc2)c(C)c1-n1cnnn1 | ? | 40µM* | -11% | -27% | 3.5µM* | -3%
C=C1CCN([C@@H](CC(C)C)C(=O)NCCC(C)C)S(=O)(=O)c2ccccc21 | -6% | . | -14% | 63% | . | .
CCC1(c2ccc(O)cc2)NC(=O)NC1=O (stereo not given) | . | . | . | . | . | 13%
COc1cc(C(=O)NC(=S)Nc2ccc3c(c2)C(=O)N(C)C3=O)cc(OC)c1OC | ? | -29% | -18% | -13% | 45µM* | -5%
CCOCCCNC(=O)Cc1ccc(OC)c(OC)c1 | -5%[57.1 µM] | -4% | -6% | 47% | -3%[59 µM] | 23%
COCCNc1nc(-c2ccc(OC)cc2C)c2sc(-c3ccccc3)cc2n1 | . | . | -4% | . | . | .
Cc1nc2ccc(C(=O)Nc3cccc(OCC(=O)N(C)C)c3)cn2c1N(C)CC1CCCCC1 | . | . | 2% | . | . | .
